Laboratory results as given in PubChem BioAssay (NCATS).
Results filed as inconclusive are left out. The source made the active and inactive calls. Calls follow the shape of the dose curve; as a rule, active = well fitted curve in the direction sought with a large enough effect; inconclusive = small, poorly fitted or top-dose-only effect, or another doubt; inactive = no such curve, though single readings can be large; an effect the other way counts as inactive or inconclusive.

What was measured:
[1] = Quantitative High-Throughput drug screen in 47 multiple myeloma cell lines against the NCATS MIPE library collection: ARD_JJKsccE7 cell viability assay (AID 1918929)
How it was run: (§1)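 Primary qHTS used for cherry-picking: cells at 500/well, library compounds for 48 h (37C, 5% CO2), luminescent ATP assay.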

[2] = Quantitative High-Throughput drug screen in 47 multiple myeloma cell lines against the NCATS MIPE library collection: KMM1_JCRB cell viability assay (AID 1918960); also: nearly all actives have a fitted effect of over 30% in size
How it was run: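 Viability screen: myeloma cells (500/well) incubated 48 h at 37 °C, humidified 5% CO2, with pinned library compounds; CellTiter-Glo added, luminescence read; DMSO wells set 100%, medium-only wells 0%.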

[3] = Quantitative High-Throughput drug screen in 47 multiple myeloma cell lines against the NCATS MIPE library collection: KHM11_PLB cell viability assay (AID 1918962); also: nearly all actives have a fitted effect of over 35% in size
How it was run: (§2)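 Myeloma cells (500 per well) were exposed to MIPE 4.0 compounds by pin transfer and incubated 48 hours at 37C, 5% CO2. Viability was read as ATP by CellTiter-Glo luminescence, normalised to DMSO (100%) and media-only (0%) wells.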

[4] = Quantitative High-Throughput drug screen in 47 multiple myeloma cell lines against the NCATS MIPE library collection: JIM3_ECACC cell viability assay (AID 1918963; also: nearly all actives have a fitted effect of over 35% in size)
How it was run: as §2

[5] = Quantitative High-Throughput drug screen in 47 multiple myeloma cell lines against the NCATS MIPE library collection: JJN3_DSMZ cell viability assay (AID 1918966; also: nearly all actives have a fitted effect of over 50% in size)
How it was run: as §1

[6] = Quantitative High-Throughput drug screen in 47 multiple myeloma cell lines against the NCATS MIPE library collection: H1112_PLB cell viability assay (AID 1918967; also: nearly all actives have a fitted effect of over 30% in size)
How it was run: as §1

[7] = Quantitative High-Throughput drug screen in 47 multiple myeloma cell lines against the NCATS MIPE library collection: Karpas25_ECACC cell viability assay (AID 1918968; also: nearly all actives have a fitted effect of over 35% in size)
How it was run: as §1

[8] = Quantitative High-Throughput drug screen in 47 multiple myeloma cell lines against the NCATS MIPE library collection: KMS27_JCRB cell viability assay (AID 1918970); settings: KMS27 myeloma cells, CellTiter-Glo ATP viability, 48 h; viability (% of DMSO): at 45.8 µM (top of the series); also: nearly all actives have a fitted effect of over 30% in size
How it was run: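 CellTiter-Glo luminescence after 48 h drug exposure at 37 °C; 500 cells/well, 1536-well format, pin-tool compound addition; DMSO = 100%, media-only = 0% viability.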

[9] = Quantitative High-Throughput drug screen in 47 multiple myeloma cell lines against the NCATS MIPE library collection: KMS12BM_JCRB cell viability assay (AID 1918971); also: nearly all actives have a fitted effect of over 35% in size
How it was run: (§3)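 Luminescent ATP measurement with CellTiter-Glo gives viability, scaled between DMSO-only wells (100%) and media-only wells (0%). Cells, 500 per well, faced library compounds for 48 hours at 37C.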

[10] = Quantitative High-Throughput drug screen in 47 multiple myeloma cell lines against the NCATS MIPE library collection: KMS12PE_JCRB cell viability assay (AID 1918972); also: nearly all actives have a fitted effect of over 30% in size
How it was run: (§4)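 CellTiter-Glo ATP luminescence gave viability after 48 h compound treatment at 37C of 500 multiple myeloma cells per well. Normalisation used DMSO-only wells as 100% and media-only wells as 0% viability; primary qHTS of approved and investigational drugs.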

[11] = Quantitative High-Throughput drug screen in 47 multiple myeloma cell lines against the NCATS MIPE library collection: KMS20_JCRB cell viability assay (AID 1918973); also: nearly all actives have a fitted effect of over 45% in size
How it was run: as §1

[12] = Quantitative High-Throughput drug screen in 47 multiple myeloma cell lines against the NCATS MIPE library collection: KMS26_JCRB cell viability assay (AID 1918975); also: nearly all actives have a fitted effect of over 45% in size
How it was run: as §3

[13] = Quantitative High-Throughput drug screen in 47 multiple myeloma cell lines against the NCATS MIPE library collection: MMM1_PLB cell viability assay (AID 1918976); also: nearly all actives have a fitted effect of over 35% in size
How it was run: (§5)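 ATP-based CellTiter-Glo luminescence after 48 h drug exposure (37 °C, 5% CO2) of 500 myeloma cells per well. DMSO-only wells set 100% viability, media-only wells 0%; MIPE 4.0 library added by pin tool.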

[14] = Quantitative High-Throughput drug screen in 47 multiple myeloma cell lines against the NCATS MIPE library collection: MOLP8_DSMZ cell viability assay (AID 1918977); also: nearly all actives have a fitted effect of over 45% in size
How it was run: as §5

[15] = Quantitative High-Throughput drug screen in 47 multiple myeloma cell lines against the NCATS MIPE library collection: NCIH929_DSMZ cell viability assay (AID 1918978); also: nearly all actives have a fitted effect of over 35% in size
How it was run: as §5

[16] = Quantitative High-Throughput drug screen in 47 multiple myeloma cell lines against the NCATS MIPE library collection: Karpas417_ECACC cell viability assay (AID 1918961); settings: Karpas417 myeloma viability, CellTiter-Glo ATP luminescence, 48 h; viability (% of DMSO): at 45.8 µM (top of the series)
How it was run: as §4

[17] = Quantitative High-Throughput drug screen in 47 multiple myeloma cell lines against the NCATS MIPE library collection: JIM1_ECACC cell viability assay (AID 1918964)
How it was run: as §1

[18] = Quantitative High-Throughput drug screen in 47 multiple myeloma cell lines against the NCATS MIPE library collection: KMS21BM_JCRB cell viability assay (AID 1918974); settings: ATP luminescence, 48 h; viability: at 45.8 µM (top of the series)
How it was run: as §1

[19] = Quantitative High-Throughput drug screen in 47 multiple myeloma cell lines against the NCATS MIPE library collection: INA6_PLB cell viability assay (AID 1918965; also: nearly all actives have a fitted effect of over 55% in size)
How it was run: as §4
Potency is read from the fitted curve at half-maximal effect.

| SMILES | Potency [1] | Potency [2] | Potency [3] | Potency [4] | Potency [5] | Potency [6] | Potency [7] | Potency [8] | Potency [9] | Potency [10] | Potency [11] | Potency [12] | Potency [13] | Potency [14] | Potency [15] | Potency [16] | Potency [17] | Potency [18] | Potency [19] |
| --- | --- | --- | --- | --- | --- | --- | --- | --- | --- | --- | --- | --- | --- | --- | --- | --- | --- | --- | --- |
| COc1cc([C@@H]2c3cc4c(cc3[C@H](O)[C@H]3COC(=O)[C@@H]23)OCO4)cc(OC)c1OC | 59 nM (active) | 83.3 nM (active) | 105 nM (active) | 118 nM (active) | 526 nM (active) | 526 nM (active) | 187 nM (active) | 52.6 nM (active) | 148 nM (active) | 118 nM (active) | 1320 nM (active) | 372 nM (active) | 469 nM (active) | 469 nM (active) | 590 nM (active) | – | – | – | – |
| CN(C)c1ccc(C(=O)NCCCCCCC(=O)NO)cc1 | 332 nM (active) | 105 nM (active) | – | 2960 nM (active) | 1050 nM (active) | 1870 nM (active) | 469 nM (active) | 66.2 nM (active) | 235 nM (active) | 93.5 nM (active) | – | 2960 nM (active) | – | – | 833 nM (active) | 132 nM (active) | 93.5 nM (active) | 41.8 nM (active) | – |
| CC(=O)NC(CS)C(=O)O (stereo not drawn) | inactive | inactive | inactive | inactive | – | inactive | inactive | – | – | – | inactive | – | 18700 nM (active) | – | inactive | – | – | – | 2960 nM (active) |
| FC(F)(F)c1ccc(Nc2nc3ccc(Oc4ccnc(-c5ncc(C(F)(F)F)[nH]5)c4)cc3[nH]2)cc1 | 14800 nM (active) | 18700 nM (active) | 20900 nM (active) | 23500 nM (active) | 20900 nM (active) | – | 20900 nM (active) | 23500 nM (active) | 18700 nM (active) | 14800 nM (active) | – | – | – | – | – | – | 11800 nM (active) | – | 18700 nM (active) |
| O=C(O)C[C@H](O)C[C@H](O)C=Cc1c(C2CC2)nc2ccccc2c1-c1ccc(F)cc1 | 4180 nM (active) | 5900 nM (active) | 7430 nM (active) | – | – | 13200 nM (active) | 4690 nM (active) | 3320 nM (active) | – | 3720 nM (active) | – | 18700 nM (active) | 14800 nM (active) | 4690 nM (active) | 3720 nM (active) | – | 935 nM (active) | – | 4180 nM (active) |
| N#Cc1c(NC(=O)c2cccc3ccccc23)sc2c1CCCC2 | 296 nM (active) | 296 nM (active) | – | 209 nM (active) | 2640 nM (active) | 418 nM (active) | 743 nM (active) | 20.9 nM (active) | 526 nM (active) | 332 nM (active) | – | 3320 nM (active) | 5260 nM (active) | – | 2350 nM (active) | – | 187 nM (active) | 526 nM (active) | 296 nM (active) |
| N[C@H]1CN(c2c(F)cc3c(=O)c(C(=O)O)cn(C4C[C@@H]4F)c3c2Cl)CC12CC2 (stereo partly drawn) | inactive | inactive | inactive | inactive | – | inactive | – | inactive | – | inactive | inactive | 16600 nM (active) | – | – | inactive | – | inactive | – | – |
| O=C1NC(O)CCN1[C@@H]1O[C@H](CO)[C@H](O)[C@H]1O (stereo partly drawn) | inactive | inactive | – | inactive | – | inactive | inactive | – | – | inactive | – | inactive | – | inactive | inactive | inactive | – | – | – |
| CC(=O)SCC(Cc1ccccc1)C(=O)NCC(=O)OCc1ccccc1 (stereo not drawn) | 8330 nM (active) | 3320 nM (active) | 7430 nM (active) | 3720 nM (active) | 5900 nM (active) | 1660 nM (active) | 1050 nM (active) | 662 nM (active) | 2350 nM (active) | 1660 nM (active) | 2350 nM (active) | 18700 nM (active) | 7430 nM (active) | – | 1050 nM (active) | – | 2960 nM (active) | – | – |
| C=Cc1c(C)c2cc3nc(cc4[nH]c(cc5nc(cc1[nH]2)C(C)=C5CCC(=O)O)c(CCC(=O)OC)c4C)[C@@]1(C)C3=CC=C(C(=O)OC)[C@H]1C(=O)OC | 296 nM (active) | 187 nM (active) | – | 418 nM (active) | 29.6 nM (active) | 235 nM (active) | 132 nM (active) | 132 nM (active) | 187 nM (active) | 187 nM (active) | 148 nM (active) | 743 nM (active) | 332 nM (active) | 2090 nM (active) | 83.3 nM (active) | – | 148 nM (active) | – | 209 nM (active) |
| CC(O)(C#Cc1ccc2c(c1)N(c1nc(N)ncc1Cl)CC2)c1nccs1 (stereo not drawn) | 18700 nM (active) | 5260 nM (active) | – | – | – | 1180 nM (active) | 3720 nM (active) | 20900 nM (active) | – | 13200 nM (active) | 2640 nM (active) | – | 20900 nM (active) | – | 1180 nM (active) | 4690 nM (active) | – | 332 nM (active) | 8330 nM (active) |
| CCOC(=O)C=C[C@H](C[C@@H]1CCNC1=O)NC(=O)[C@@H](CC(=O)[C@@H](NC(=O)c1cc(C)on1)C(C)C)Cc1ccc(F)cc1 | inactive | inactive | – | inactive | inactive | inactive | inactive | inactive | – | inactive | – | inactive | – | – | inactive | inactive | – | – | – |
